The results in this text go back to PubChem BioAssay (NCI).

Assay [1] can be described thus: NCI Yeast Anticancer Drug Screen. Data for the rad50 strain (AID 155).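 Also: 0% = growth of vehicle-only cultures of the same strain.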 As to conditions: S. cerevisiae rad50 strain growth inhibition, active compounds read high. Summed up:
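Relative growth inhibition (compound vs vehicle) was measured in yeast with a defined repair-gene alteration.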

Assay [2] can be described thus: NCI Yeast Anticancer Drug Screen. Data for the mec2-1 strain (AID 157). The settings on record: S. cerevisiae mec2-1 strain, active compounds read high. The procedure, abridged: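 Growth inhibition is read against vehicle-treated controls after compound exposure of the mec2-1 yeast strain, which is defective in DNA damage repair or cell cycle control.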
Assay [3] can be described thus: NCI Yeast Anticancer Drug Screen. Data for the sgs1 mgt1 strain (AID 161).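 Also: 0% = growth of cultures given vehicle only.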 As to conditions: S. cerevisiae sgs1 mgt1 strain, active compounds read high. The procedure, abridged:
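Percent growth inhibition was derived by comparing compound-exposed mutant yeast with vehicle-exposed cultures. The strain carries alterations in DNA damage repair.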

Assay [4] is described as follows: NCI Yeast Anticancer Drug Screen. Data for the cln2 rad14 strain (AID 165).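 Also: 0% = growth equal to vehicle treated cultures.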 As to conditions: S. cerevisiae cln2 rad14 strain, active compounds read high. Summed up: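 Growth inhibition, relative to vehicle-treated controls, is the read-out. The test organism is a yeast strain with defined genetic alterations, cln2 rad14.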
Assay [5] is described as follows: NCI Yeast Anticancer Drug Screen. Data for the bub3 strain (AID 167). As to conditions: S. cerevisiae bub3 mutant strain, active compounds read high. The procedure, abridged: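 Screening used yeast with an engineered genetic alteration affecting cell cycle control. Compound-exposed cultures were compared with vehicle cultures, and reduced growth was taken as inhibition.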

A short description of assay [6]: NCI Yeast Anticancer Drug Screen. Data for the mlh1 rad18 strain (AID 175). The settings on record: S. cerevisiae mlh1 rad18 strain growth inhibition, active compounds read high. Summed up:
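Cells of a genetically altered yeast strain, deficient in DNA damage repair, were treated with compound. Their growth was then compared with that of vehicle-treated cultures to give inhibition.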

The mark [7] stands for this setting: at 5.0 µM (retest, dose inferred, filed as 0.5).
Where [8] appears, read: at 50.0 µM (retest, dose inferred, filed as 5.0).

The panel holds about 79,000 compounds, 15% with a hit somewhere; the sample as a whole holds those more often. Unmarked numbers belong to inactive results. Active and inactive are the calls of the source. Rule as the data show it: active = growth inhibition above about 70%; inactive = the rest.

In the case of `O=P(Nc1cccc(Cl)c1)(Oc1ccccc1)N(CCCl)CCCl` (centres undefined), the growth inhibition in assay [1] (setting [7]) was 40%; in assay [1] (setting [8]), 40%; in assay [1] (at 50.0 µM), 90.2% (active); in assay [2] (setting [7]), 30%; in assay [2] (setting [8]), 30%; in assay [2] (at 50.0 µM), 90.2% (active). The growth inhibition is 43% in assay [3] (setting [7]); 43% in assay [3] (setting [8]); 92.1% (active) in assay [3] (at 50.0 µM); 20% in assay [4] (setting [7]); 20% in assay [4] (setting [8]); 89.8% (active) in assay [4] (at 50.0 µM). Moreover, the growth inhibition in assay [5] (setting [7]) is 26%; in assay [5] (setting [8]) it was 26%; in assay [5] (at 50.0 µM) it was 88.7% (active); in assay [6] (setting [7]), 21%; in assay [6] (setting [8]), 21%; in assay [6] (at 50.0 µM), 88.2% (active).
As for `COC(=O)C(Cl)(Br)CCl` (centres undefined), the growth inhibition in assay [1] (setting [7]) was 13%; in assay [1] (setting [8]), 85% (active); in assay [1] (at 50.0 µM) it was 68.5%; in assay [2] (setting [7]), 6%; in assay [2] (setting [8]) it was 86% (active); in assay [2] (at 50.0 µM), 79.7% (active). Further, the growth inhibition in assay [3] (setting [7]) was 4%; in assay [3] (setting [8]), 49%; in assay [3] (at 50.0 µM) it was 42.1%; in assay [4] (setting [7]) it was 3%; in assay [4] (setting [8]), 65%; in assay [4] (at 50.0 µM), 12.3%. In addition, the growth inhibition in assay [5] (setting [7]) was 9%; in assay [5] (setting [8]), 95% (active); in assay [5] (at 50.0 µM), 43%; in assay [6] (setting [7]), 8%; in assay [6] (setting [8]) it was 81% (active); in assay [6] (at 50.0 µM), 38.7%.
As to `Cc1ccccc1C[As](C)(=O)O`, the growth inhibition was -157% in assay [1] (setting [7]); -140% in assay [1] (setting [8]); 9.95% in assay [1] (at 50.0 µM); -50% in assay [2] (setting [7]); -47% in assay [2] (setting [8]); 2.45% in assay [2] (at 50.0 µM). Further, the growth inhibition is -64% in assay [3] (setting [7]); -58% in assay [3] (setting [8]); 0.1% in assay [3] (at 50.0 µM); -62% in assay [4] (setting [7]); -58% in assay [4] (setting [8]); 14.8% in assay [4] (at 50.0 µM). The growth inhibition in assay [5] (setting [7]) is -76%; in assay [5] (setting [8]), -76%; in assay [5] (at 50.0 µM), 0.25%; in assay [6] (setting [7]), -147%; in assay [6] (setting [8]), -104%; in assay [6] (at 50.0 µM), 0.35%.
For the molecule `O=c1oc2ccccc2c(O)c1C(c1ccc(OCc2ccccc2)cc1)c1c(O)c2ccccc2oc1=O`, the growth inhibition in assay [1] (setting [7]) is 16%; in assay [1] (setting [8]), 7%; in assay [1] (at 50.0 µM), 63.3%; in assay [2] (setting [7]), 16%; in assay [2] (setting [8]) it was 51%; in assay [2] (at 50.0 µM), 86.3% (active). The growth inhibition in assay [3] (setting [7]) is -33%; in assay [3] (setting [8]), 92% (active); in assay [3] (at 50.0 µM), 65.3%; in assay [4] (setting [7]) it was -3%; in assay [4] (setting [8]), 94% (active); in assay [4] (at 50.0 µM), 62.2%. Besides, the growth inhibition in assay [5] (setting [7]) was 7%; in assay [5] (setting [8]), 95% (active); in assay [5] (at 50.0 µM), 60.2%; in assay [6] (setting [7]) it was 7%; in assay [6] (setting [8]), 23%; in assay [6] (at 50.0 µM), 50.9%.
As to `O=C1C=C(Cl)C(=O)C=C1Cl`, the growth inhibition in assay [1] (setting [7]) is 17%; in assay [1] (setting [8]) it was 99% (active); in assay [1] (at 50.0 µM), 99.2% (active); in assay [2] (setting [7]), 13%; in assay [2] (setting [8]), 100% (active); in assay [2] (at 50.0 µM), 99.5% (active). Besides, the growth inhibition in assay [3] (setting [7]) is 10%; in assay [3] (setting [8]), 99% (active); in assay [3] (at 50.0 µM) it was 99.5% (active); in assay [4] (setting [7]), 5%; in assay [4] (setting [8]) it was 91% (active); in assay [4] (at 50.0 µM), 86.7% (active). The growth inhibition in assay [5] (setting [7]) was 5%; in assay [5] (setting [8]), 99% (active); in assay [5] (at 50.0 µM) it was 99.3% (active); in assay [6] (setting [7]), 11%; in assay [6] (setting [8]) it was 99% (active); in assay [6] (at 50.0 µM), 99.3% (active).
As to `NC(=O)CNCc1ccc([As]=O)cc1` (centres undefined), the growth inhibition in assay [1] (setting [7]) was 2%; in assay [1] (setting [8]), 1%; in assay [1] (at 50.0 µM) it was 72.8% (active); in assay [2] (setting [7]), 3%; in assay [2] (setting [8]), -2%; in assay [2] (at 50.0 µM), 50.1%. Besides, the growth inhibition in assay [3] (setting [7]) is 0%; in assay [3] (setting [8]), -2%; in assay [3] (at 50.0 µM), 71.1% (active); in assay [4] (setting [7]) it was 1%; in assay [4] (setting [8]) it was 3%; in assay [4] (at 50.0 µM), 10.4%. Further, the growth inhibition in assay [5] (setting [7]) was 3%; in assay [5] (setting [8]), 8%; in assay [5] (at 50.0 µM), 74.2% (active); in assay [6] (setting [7]), 12%; in assay [6] (setting [8]) it was -6%; in assay [6] (at 50.0 µM) it was 69.5%.
On to `CC(=O)C1C2c3ccccc3C(c3ccccc32)C1C` (centres undefined), for which the growth inhibition in assay [1] (setting [7]) was 3%; in assay [1] (setting [8]), 55%; in assay [1] (at 50.0 µM) it was 77.6% (active); in assay [2] (setting [7]), -7%; in assay [2] (setting [8]), 52%; in assay [2] (at 50.0 µM) it was 10.4%. The growth inhibition is -2% in assay [3] (setting [7]); 62% in assay [3] (setting [8]); 65% in assay [3] (at 50.0 µM); -85% in assay [4] (setting [7]); 63% in assay [4] (setting [8]); 30.5% in assay [4] (at 50.0 µM). Besides, the growth inhibition in assay [5] (setting [7]) was -9%; in assay [5] (setting [8]) it was 71% (active); in assay [5] (at 50.0 µM), 45.1%; in assay [6] (setting [7]) it was -1%; in assay [6] (setting [8]), 53%; in assay [6] (at 50.0 µM), 69.5%.
Consider `Cc1cc[n+](C2=C(Nc3cc(C)cc(C)c3)C(=O)c3ccccc3C2=O)cc1`, for which the growth inhibition in assay [1] (setting [7]) was -3%; in assay [1] (setting [8]) it was 9%; in assay [1] (at 50.0 µM), 24.9%; in assay [2] (setting [7]), -2%; in assay [2] (setting [8]) it was 11%; in assay [2] (at 50.0 µM), 28.5%. Besides, the growth inhibition in assay [3] (setting [7]) is -1%; in assay [3] (setting [8]), 16%; in assay [3] (at 50.0 µM), 9.5%; in assay [4] (setting [7]), -9%; in assay [4] (setting [8]), 1%; in assay [4] (at 50.0 µM) it was 6.75%. Further, the growth inhibition in assay [5] (setting [7]) was 1%; in assay [5] (setting [8]), 45%; in assay [5] (at 50.0 µM), 16%; in assay [6] (setting [7]), -3%; in assay [6] (setting [8]), 15%; in assay [6] (at 50.0 µM), 51.8%.
